Test results taken from PubChem BioAssay (NCATS).
Results filed as inconclusive are left out. Where a call stands in place of a potency, no number is given. Active and inactive are the calls of the source. Calls come from the whole dose curve; as a rule, active = well fitted inhibition curve with a large enough effect; inconclusive = small, poorly fitted or top-dose-only effect; inactive = flat fitted curve, though single readings scatter.

experiment: Primary qHTS for inhibitors of nuclear receptor binding SET domain protein 2 (NSD2) in an isogenic RCH-ACV NSD2 p.E1099K mutant (9B) (AID 1645876); conditions: RCH-ACV (leukaemia line) NSD2 E1099K (9B) viability, CellTiter-Glo, 72 h; series mostly up to 44.9 µM; note: nearly all actives have a fitted effect of over 70% in size
Potency is the fitted concentration of half-maximal effect.

SMILES	Potency
Cc1cccc(C)c1NC(=O)c1ccccc1C(=O)O	inactive
O=C(O)C(Cc1cc(I)c(O)c(I)c1)c1ccccc1 (centres undefined)	inactive
CN1CCN(CCC(=O)N2c3ccccc3Sc3ccc(C(F)(F)F)cc32)CC1	15 µM (active)
CCOc1ccccc1C(N)=O	18.8 µM (active)
